SMARCA2 activ: SMARCA2 function activation, primary screen; MG213 cells, MMTV-luciferase reporter, dexamethasone, overnight; activation, % at 9.1 µM; 370,000 compounds, 1% hits; in the data active = activation above about 7.8%;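 also: 0% = vehicle wells and 100% = reference activator wells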
hcDAF-12 act: activators of H. contortus DAF-12 nuclear receptor. HEK293 hcDAF-12 lit1-tk-luc reporter, luminescence; 0% DMSO, 100% Δ7-dafachronic acid. activation, % at 6.8 µM. 370,000 compounds, 1.4% hits. AID 652067;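 active = activation above the mean of all tested compounds plus 3 SD, cut at about 5.5% in these data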;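 also: 100% = response to 3 µM Δ7-dafachronic acid high control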
DAX1 inh-1: inhibitors of DAX1 repression of SF-1 activated StAR promoter. 370,000 compounds, 1.1% hits. inhibition, % at 6.8 µM. HEK293T StAR-luciferase reporter, SF-1/DAX-1 repression relief;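 active = inhibition above the mean over all tested compounds plus 3 SD, cut at about 3.6% in these data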;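 also: 0% = DAX-1 cells with DMSO and 100% = cells lacking DAX-1 with DMSO; higher inhibition means more luminescence from relief of DAX-1 repression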
hgDAF12 agonist: agonists of H. glycines DAF-12 nuclear receptor; HEK293 GAL4-hgDAF12 UAS-luciferase reporter, agonist luminescence; normalized to butyrate control; activation, % at 6.8 µM; 370,000 compounds, 1.8% hits;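 active = activation above a cutoff set at the mean of all screened compounds plus 3 SD, cut at about 10% in these data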;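 also: 0% = DMSO wells and 100% = sodium butyrate wells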
DAX1 inh-2: inhibitors of human orphan nuclear receptor DAX1 (NR0B1) | 340,000 compounds, 0.99% hits | inhibition, % at 6.75 µM | HEK293 Gal4-DAX1 luciferase reporter, luminescence | P51843;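 active = inhibition above the mean over all tested compounds plus 3 SD, cut at about 4.2% in these data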;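 also: 0% = DAX1-transfected cells with DMSO and 100% = empty-vector control cells with DMSO; inhibition shows as a rise in luminescence from relieved DAX1 repression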
ssDAF12 agonist: S. stercoralis DAF-12 activation, primary screen; AID 652126; activation, % at 6.8 µM; 370,000 compounds, 1% hits; HEK293 ssDAF-12/GRIP1 lit1-tk-luc reporter, luminescence; % of 3 µM dafachronic acid response;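 active = activation above the mean over all tested compounds plus 3 SD, cut at about 0.9% in these data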;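 also: 0% = DMSO-only wells and 100% = 3 µM delta7-dafachronic acid wells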
LXRb hcDAF ctr: LXR-beta agonism as hcDAF-12 counter-screen; shares compounds with hcDAF-12 act; HEK293 Gal4-LXR tk-luc reporter, luminescence, 24 h; normalized: DMSO 0%, positive control 100%; activation, % at 6.8 µM; 3,400 tested, under 10 active;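 active = mean percent activation of the reporter above a cutoff set as the average over tested compounds plus their standard deviation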
Target sequence (P55055 whole entry, looked up, the tested form may be a part): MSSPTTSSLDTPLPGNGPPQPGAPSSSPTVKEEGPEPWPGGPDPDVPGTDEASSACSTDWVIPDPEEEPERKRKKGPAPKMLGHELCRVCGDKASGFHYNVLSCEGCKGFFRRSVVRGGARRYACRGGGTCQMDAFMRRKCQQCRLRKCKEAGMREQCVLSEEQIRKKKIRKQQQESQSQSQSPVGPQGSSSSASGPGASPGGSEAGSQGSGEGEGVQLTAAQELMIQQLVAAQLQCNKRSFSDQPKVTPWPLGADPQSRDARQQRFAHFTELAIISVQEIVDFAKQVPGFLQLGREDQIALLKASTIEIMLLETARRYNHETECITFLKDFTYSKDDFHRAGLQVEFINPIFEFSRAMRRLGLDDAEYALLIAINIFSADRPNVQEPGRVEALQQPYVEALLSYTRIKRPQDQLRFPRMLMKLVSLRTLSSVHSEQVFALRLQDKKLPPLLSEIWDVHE
hcDAF12 ag: hcDAF-12 agonism, confirmation assay; activation, % at 6.8 µM; 3,400 compounds, 61% hits; HEK293 hcDAF-12 lit1-tk-luc reporter, luminescence; % of Δ7-dafachronic acid response; shares compounds with hcDAF-12 act;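 active = mean activation across triplicate tests above the threshold derived from the earlier primary screen, cut at about 5.5% in these data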;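 also: 0% = DMSO only wells and 100% = 3 µM Δ7-dafachronic acid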
* = called active by the depositor; / = no result given. An excerpt weighted towards active compounds, which were near 4.8% of everything screened.

SMILES	SMARCA2 activ	hcDAF-12 act	DAX1 inh-1	hgDAF12 agonist	DAX1 inh-2	ssDAF12 agonist	LXRb hcDAF ctr	hcDAF12 ag
Cc1ccc(CNc2nc3ccccc3s2)s1	4.9	10.4*	4.0*	6.3	-2.5	1.0*	1.4	11.8*
CC(C)(C)CN1CCN(CC#Cc2ccccc2)CC1CCO (stereo not given)	-1.9	7.5*	-0.2	3.3	1.9	-0.9	0.0	4.7
O=C(c1ccc2c(c1)OCO2)N1CCc2ccccc21	1.7	7.1*	0.6	3.3	-1.7	1.1*	0.1	3.6
CC(C)c1ccc(NC(=O)C2(C)Cc3c(-c4ccc5c(c4)OCO5)ccnc3O2)cc1 (stereo not given)	-0.5	-0.3	-0.8	2.0	/	-1.6	/	/
COc1ccc(-n2c(SCC(=O)NCC3CCCO3)nc3c([nH]c4ccccc43)c2=O)cc1OC (stereo not given)	-1.0	8.1*	-1.3	10.4*	0.4	-0.3	-0.3	4.8
COC(=O)[C@]12C[C@H](CC(=O)N3CCCCC3)C(=O)N(CCc3ccc(OC)c(OC)c3)C1=C[C@H](C(C)(C)C)O[C@@H]2C	2.6	3.6	-1.2	-1.0	/	-1.4	/	/
CCn1c(SCC(=O)c2ccc(-c3ccccc3)cc2)nnc1-c1ccccc1OC	-1.2	-1.6	-1.0	-3.2	/	-1.7	/	/
COc1ccc(NC(=O)c2cc3ccccc3o2)cc1	1.3	7.2*	2.3	12.3*	1.8	0.8	1.5	7.3*
OC[C@H]1O[C@@H](c2nc(-c3ccccc3Br)no2)[C@H](O)[C@@H]1O	-6.6	0.2	0.5	1.3	/	-0.3	/	/
Cc1ccc(NC(=S)Nc2ccccn2)cc1C	4.7	8.6*	1.0	12.8*	/	1.8*	0.7	10.8*
COc1ccc(Cl)cc1NC(=O)c1[nH]nc(OC)c1[N+](=O)[O-]	1.9	6.7*	0.4	3.4	-0.8	-0.3	-0.2	5.0
CC(C)C[C@@H](CNCC(=O)[C@H](Cc1ccccc1)NC(=O)c1[nH]cnc1C(=O)N[C@@H](C)CN)NC(=O)c1nc[nH]c1C(=O)N[C@@H](C)C(=O)O	-4.5	-0.2	0.6	-0.7	-1.5	-0.2	/	/
CCN(C[C@H]1N[C@@](C)(C(=O)OC)[C@H]2C(=O)N(C)C(=O)[C@@H]12)C(=O)Nc1ccc(Cl)cc1	3.1	0.8	-0.4	1.5	1.6	-0.7	/	/
C/C(CC(=O)Nc1ccccn1)=N\NC(=O)c1ccc(C)cc1	-0.1	0.4	0.9	2.5	0.2	-0.8	/	/
O=C(O)c1ccc(-c2noc(-c3ccccc3Cl)n2)cc1	5.0	8.2*	2.6	9.0	-2.0	0.6	1.4	9.9*
CNc1cncc(-c2c(OC)cccc2OC)n1	-5.0	-0.2	0.2	-0.4	/	-0.6	/	/
O=C1NC(=O)C(CC(=O)N(Cc2cccs2)C2(C(=O)NC3CCCC3)CCCCC2)N1 (stereo not given)	2.0	8.7*	0.4	-0.7	-0.9	-0.6	-0.2	0.2
NC(=O)c1c(NC(=O)c2ccccc2F)sc2c1CCCC2	1.5	9.0*	2.6	12.9*	5.4*	0.3	1.1	7.3*
O=C(Nn1cnnc1)c1cc(-c2ccccn2)nc2ccccc12	6.5	10.9*	1.6	5.6	0.2	1.3*	-0.2	4.1
Cc1ccc(NC(=O)C2CCN(S(=O)(=O)c3c(C)n[nH]c3C)CC2)c(C)c1	-1.9	-0.1	0.1	-1.0	1.2	-1.1	/	/
CC(C)NC(=O)c1ccc2c3n(nc2c1)-c1ccccc1CO3	4.1	6.9*	3.0	9.4	-4.5	0.2	1.6	8.1*
COc1ccc(/C=N/NS(=O)(=O)c2ccc(C)cc2)cc1OC(=O)c1ccccc1	-1.1	-2.2	-0.4	1.0	0.8	-1.5	/	/
COc1ccc(N=CC2=C(O)c3ccccc3C2=O)c(OC)c1	3.2	12.1*	2.3	9.5	2.3	1.6*	0.5	6.8*
O=c1oc2ccccc2cc1-c1nc2ccccc2o1	1.2	8.8*	3.1	8.8	2.5	1.0*	1.1	6.3*
O=C1CCC(C(=O)N2CCc3c(Cl)cccc3C2)CN1CCCN1CCOCC1 (stereo not given)	0.4	2.1	1.1	-1.4	-0.1	-1.1	/	/

Screens: PubChem, The Scripps Research Institute Molecular Screening Center
